Active and inactive are the calls of the source.

The target of one assay is Albumin (Bos taurus) (UniProt P02769). The assay can be described thus: bovine serum albumin binders on microarray, profiling panel, artefact control for SMM control protein annotation, biochemical, small-molecule microarray, Alexa647 label, 635/667 nm fluorescence (AID 1118).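 Further: score merges 667 nm emission intensity and signal-to-noise per printed compound spot.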 Particulars: BSA-A647 binding, fluorescence 635 nm, higher = more signal.
Assay [1] in a line: small-molecule microarray binders of probe aXIP, primary screen, biochemical, NeuroSMM set, 635/667 nm fluorescence (AID 1119).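 Further: probe is the protein aXip251-270 applied at 1 µg/mL to compound-printed slides; binding of probe to printed compounds measured as 667 nm fluorescence plus signal to noise.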 Particulars: higher = more signal, called active from +8 up or from −8 down.
Assay [2] in a line: small-molecule binders of probe aNOTCH3, primary screen, biochemical, small-molecule microarray, 635/667 nm fluorescence (AID 1120).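 Further: probe is a biotin-tagged antibody raised against NOTCH3 rather than NOTCH3 protein; score merges spot fluorescence near 667 nm with spot signal to noise.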 Conditions: higher = more signal.
Assay [3] in a line: small-molecule binders of probe aNOTCH2, primary screen, biochemical, small-molecule microarray, 635/667 nm fluorescence (AID 1121).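 Further: score merges feature fluorescence read at 667 nm with its signal to noise.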 Particulars: higher = more signal.
Assay [4] has as its target Carbonic anhydrase 2 (Homo sapiens) (UniProt P00918). The assay is described as follows: CAII small-molecule binders, profiling panel, biochemical, small-molecule microarray, Alexa647-labelled CAII (AID 1122). Particulars: CAII-A647 binding fluorescence, higher = more signal.
Assay [5] is described as follows: COS7 lysate on small-molecule microarray, probe aHis, 635 nm (AID 1123).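 Further: z-score combines 667nm fluorescence intensity with signal-to-noise per printed compound spot.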 Particulars: COS7 cell lysate, fluorescence, higher = more signal.
A short description of assay [6]: compound binding in COS7 lysate, probe aLAP1, primary screen, cell lysate, small-molecule microarray (AID 1124).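 Further: lysate comes from COS7 cells expressing LAP1 and is applied at 0.3 µg/mL; score merges spot fluorescence near 667 nm with signal-to-noise over triplicate slides.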 Particulars: probe aLAP1, fluorescence, higher = more signal.
The next assay concerns Sam68 (KHDRBS1). The assay is described as follows: Sam68 small-molecule binders, primary screen, biochemical, small-molecule microarray, 635 nm fluorescence (AID 1125).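 Further: score merges 667 nm channel intensity with signal to noise over triplicate slides.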 Particulars: small-molecule microarray binding, higher = more signal.
Assay [7] concerns Chordin-like protein 2 (CHRDL2). The assay can be described thus: CHRDL2 small-molecule binders, primary screen, biochemical, small-molecule microarray, 635 nm fluorescence (AID 1126).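 Further: printed compound slides probed with Chrdl2 protein at 4 µg/mL for 1 h at 4 C; score merges 667 nm emission intensity with signal to noise over three replicate slides.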 Conditions: small-molecule microarray binding, fluorescence 635 nm; higher = more signal.
Assay [8] deals with Concanavalin-A (Canavalia ensiformis) (UniProt P02866). The assay is described as follows: ConA small-molecule binders, primary screen, artefact control for SMM control protein annotation, biochemical, small-molecule microarray, Alexa647 label, 635 nm (AID 1127).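 Further: z combines 667 nm emission intensity with signal-to-noise across three replicate slides.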 Conditions: ConA-A647 binding fluorescence, higher = more signal.
Sequence of Concanavalin-A (Canavalia ensiformis) (P02866 whole entry, looked up): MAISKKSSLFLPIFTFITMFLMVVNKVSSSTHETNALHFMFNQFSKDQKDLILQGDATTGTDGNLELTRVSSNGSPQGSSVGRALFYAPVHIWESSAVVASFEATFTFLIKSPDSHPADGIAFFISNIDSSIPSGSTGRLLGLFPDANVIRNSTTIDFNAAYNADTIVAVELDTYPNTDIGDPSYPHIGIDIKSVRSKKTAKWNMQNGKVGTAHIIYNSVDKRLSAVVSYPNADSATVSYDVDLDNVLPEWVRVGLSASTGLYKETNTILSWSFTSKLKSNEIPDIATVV

Sequence of Albumin (Bos taurus) (P02769 whole entry, looked up): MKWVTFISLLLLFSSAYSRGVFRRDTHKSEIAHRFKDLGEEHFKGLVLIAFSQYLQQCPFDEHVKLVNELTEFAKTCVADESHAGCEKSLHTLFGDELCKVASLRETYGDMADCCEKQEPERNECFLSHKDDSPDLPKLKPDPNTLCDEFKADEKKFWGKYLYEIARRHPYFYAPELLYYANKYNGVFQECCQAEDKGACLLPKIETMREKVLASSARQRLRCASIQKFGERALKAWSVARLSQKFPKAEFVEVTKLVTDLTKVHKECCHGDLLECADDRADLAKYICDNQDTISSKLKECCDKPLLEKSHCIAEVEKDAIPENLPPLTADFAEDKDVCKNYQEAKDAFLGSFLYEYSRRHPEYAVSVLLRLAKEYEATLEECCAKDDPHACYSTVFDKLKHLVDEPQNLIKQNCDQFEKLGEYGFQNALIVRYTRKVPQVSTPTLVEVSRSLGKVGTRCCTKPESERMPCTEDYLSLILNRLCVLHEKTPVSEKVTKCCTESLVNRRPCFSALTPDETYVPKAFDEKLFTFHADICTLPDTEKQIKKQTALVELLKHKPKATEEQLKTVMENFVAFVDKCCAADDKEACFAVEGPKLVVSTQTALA

Take `C=CCNC(=O)[C@H]1[C@@H]2C(=O)O[C@@H](c3ccccc3)[C@@H](c3ccccc3)N2[C@@H](c2ccc(O)cc2)[C@]12C(=O)Nc1ccc(C#Cc3ccc(OC)cc3)cc12`: the composite z-score with Albumin (Bos taurus) was -0.208; in assay [2] it was -0.0903; in [3], 0.0086; in assay [4], 0.38; in assay [5] it was 1.68; in assay [6], 0.616. Further, the composite z-score with Sam68 (KHDRBS1) stood at 1.3; in assay [7] it was 0.704; in assay [8], 0.552. For the same compound, in assay [1], the composite Z-score was -0.155 (inactive).
`C[N+](C)(C)CCCC[C@@H]1NC(=O)[C@H]2C[C@@H](C(=O)O)[C@@H](c3cccc(OCCO)c3)N2C1=O`: the composite z-score was 0.969 in the assay with Albumin (Bos taurus); 1.14 in assay [2]; 0.402 in [3]; 0.758 in assay [4]; 3.12 in assay [5]; 1.07 in [6]. In addition, the composite z-score came out at 1.31 with Sam68 (KHDRBS1), 1.17 in assay [7] and 1.22 in assay [8]. The composite Z-score in [1] is 3.73 (inactive).
In the case of `CC1(C)C(=O)C(c2ccccc2)=C2CN3C(=O)N(CCc4ccccc4)C(=O)C3(Cc3ccccc3)C=C21` (stereo not given), the composite z-score in the assay with Albumin (Bos taurus) was 0.775; in [2], 0.351; in assay [3], 0.121; in assay [4], 0.644; in assay [5], 1.16; in [6], -0.0857. In addition, the composite z-score in the assay on Sam68 (KHDRBS1) is 0.516; in [7], -0.888; in assay [8], 0.444. Moreover, in [1], the composite Z-score was 0.274 (inactive).
For the compound `O=C1O[C@@H](c2ccccc2)[C@@H](c2ccccc2)N2[C@@H](c3ccc(O)cc3)[C@]3(C(=O)Nc4ccc(C#CCCO)cc43)[C@@H](C(=O)O)[C@H]12`, the composite z-score in the assay with Albumin (Bos taurus) was determined as 0.323; in assay [2] it was 1.05; in assay [3], 0.734; in assay [4], 0.653; in [5], 2.34; in [6] it was 0.734. Moreover, the composite z-score in the assay with Sam68 (KHDRBS1) came to 0.872; in [7] it was 0.434; in assay [8] it was 1.03. The composite Z-score in [1] is 0.674 (inactive).
As for `CN1C(=O)C2C=CC(C(O)C(C)(C)C)N(Nc3ccccc3)C2C1=O` (stereo not given), the composite z-score was 0.494 with Albumin (Bos taurus); -0.217 in assay [2]; -0.029 in [3]; 0.847 in [4]; 2.78 in [5]; -0.519 in assay [6]. The results for the composite z-score (with Sam68 (KHDRBS1); in assay [7]; in assay [8]) were -0.141, -0.156 and -0.127, respectively. In addition, the composite Z-score in assay [1] is 0.914 (inactive).
In the case of `[N-]=[N+]=NCc1ccccc1C[C@@]1(C(=O)NCc2ccccc2)N=C(c2ccc(OCCCO)cc2)O[C@@H]1c1ccccc1CN=[N+]=[N-]`, the composite z-score in the assay with Albumin (Bos taurus) stood at 0.684; in assay [2] it was 0.328; in [3] it was 0.273; in [4], 0.669; in assay [5] it was 2.21; in [6], 0.745. The composite z-score with Sam68 (KHDRBS1) is 1.3; in assay [7], -0.106; in assay [8], 1. Moreover, the composite Z-score in assay [1] is 0.936 (inactive).
Turning to `CCCNC(=O)[C@@]1(C)c2ccccc2C(=O)N(Cc2cc(C(F)(F)F)cc(C(F)(F)F)c2)[C@H]1c1ccc(CO)cc1`, the composite z-score with Albumin (Bos taurus) is -0.549; in [2] it was -0.198; in assay [3], -0.114; in assay [4], 0.671; in assay [5] it was 1.68; in [6], 0.458. In addition, the composite z-score is 0.356 in the assay with Sam68 (KHDRBS1), -1.08 in assay [7] and -0.082 in [8]. For the same compound, in assay [1], the composite Z-score was 0.147 (inactive).
As to `C=CCN1C(=O)[C@@]2(O[C@@H](CCO)[C@H]([Si](C)(C)c3ccc(OC)cc3)[C@H]2C)c2cc(N3C(=O)COc4ccccc43)ccc21`, the composite z-score in the assay with Albumin (Bos taurus) was 0.277; in [2], -0.141; in assay [3], -0.14; in assay [4], 0.277; in [5], 1.4; in assay [6], 0.0661. Moreover, the composite z-score in the assay on Sam68 (KHDRBS1) is 1.29; in assay [7] it was -0.317; in [8], 0.973. For the same compound, in assay [1], the composite Z-score is 0.69 (inactive).
On to `COC(=O)[C@@]1(Cc2ccc(OC)cc2)[C@H]2c3cc(C(=O)N(C)C)n(CCSCCO)c3C[C@H]2CN1C(=O)c1ccccc1`, for which the composite z-score is 0.905 with Albumin (Bos taurus); 0.182 in assay [2]; 0.407 in assay [3]; 0.844 in assay [4]; 2.4 in [5]; -0.0747 in assay [6]. Also, the figures for the composite z-score (in the assay with Sam68 (KHDRBS1); in [7]; in assay [8]) were 1.23, -0.186 and 1.13, respectively. The composite Z-score in [1] is -0.786 (inactive).
As for `CCCC[C@H]1C[C@@H]1[C@@H]1N(P(=O)(c2ccccc2)c2ccccc2)[C@](CO)(c2ccccc2)CC12CC2`, the composite z-score with Albumin (Bos taurus) was 0.914; in [2] it was 0.112; in [3], 0.281; in assay [4] it was 0.285; in assay [5], 2.17; in assay [6] it was -0.384. In addition, the composite z-score was 0.255 with Sam68 (KHDRBS1), -1.39 in assay [7] and 0.558 in assay [8]. For the same compound, the composite Z-score in assay [1] was -0.0435 (inactive).
Regarding `COC(=O)c1nc2oc1CC[C@@H](CO)NC(=O)N(C)Cc1cn(nn1)C[C@H](Cc1ccccc1)NC2=O`, the composite z-score with Albumin (Bos taurus) was 0.775; in assay [2] it was -0.256; in [3] it was -0.152; in assay [4], 0.942; in assay [5], 1.02; in assay [6] it was 0.483. The composite z-score with Sam68 (KHDRBS1) is 0.178; in assay [7], 0.376; in assay [8], 0.667. The composite Z-score in [1] is -0.275 (inactive).
Consider `CN1C(=O)C2C=CC(C(O)C=Cc3ccc([N+](=O)[O-])cc3)N(N3CCCCC3)C2C1=O` (stereo not given), for which the composite z-score with Albumin (Bos taurus) came to 0.933; in assay [2], 1.03; in assay [3], 0.713; in assay [4] it was 0.766; in [5] it was 2.1; in assay [6] it was 1.52. Further, the composite z-score with Sam68 (KHDRBS1) was 1.31; in assay [7] it was 0.57; in [8], 1.2. The composite Z-score in [1] is 0.693 (inactive).
Take `NC(=O)NCC#Cc1ccc2c(c1)[C@]1(C(=O)N2)[C@H](c2ccc(O)cc2)N2[C@H](c3ccccc3)[C@H](c3ccccc3)OC(=O)[C@H]2[C@@H]1C(=O)N1CCN(c2ncccn2)CC1`: the composite z-score in the assay with Albumin (Bos taurus) is 0.317; in [2] it was 0.191; in assay [3], -0.0048; in assay [4], 0.396; in assay [5], 1.64; in [6] it was 0.32. The composite z-score in the assay on Sam68 (KHDRBS1) is -0.0586; in assay [7], -0.165; in assay [8], 0.377. Moreover, the composite Z-score in assay [1] is 1.24 (inactive).
Turning to `COCCOC(=O)N1C(=O)[C@@]2(c3cc(C#CC4=CCCCC4)ccc31)[C@H](c1ccc(OCCO)cc1)N1[C@H](c3ccccc3)[C@H](c3ccccc3)OC(=O)[C@H]1[C@@H]2C(=O)Nc1nc2ccccc2s1`, the composite z-score in the assay with Albumin (Bos taurus) was 0.539; in assay [2] it was 0.151; in assay [3], -0.0483; in assay [4], 0.154; in assay [5] it was 0.999; in assay [6], 0.664. The results for the composite z-score (in the assay on Sam68 (KHDRBS1); in assay [7]; in [8]) were 1.31, 1.29 and 1.09, respectively. Further, the composite Z-score in assay [1] was 0.657 (inactive).
On to `COC(=O)[C@@]1(Cc2ccc(OC)cc2)[C@H]2c3cc(C(=O)N4CCCC4)n(CCc4ccccn4)c3C[C@H]2CN1C(=O)c1ccccc1`, for which the composite z-score in the assay with Albumin (Bos taurus) stood at 0.348; in assay [2], 0.268; in assay [3] it was 0.0746; in [4], 0.862; in assay [5], 3.52; in assay [6] it was 0.425. The figures for the composite z-score (with Sam68 (KHDRBS1); in assay [7]; in assay [8]) were -0.724, -0.236 and 0.949, respectively. For the same compound, in assay [1], the composite Z-score was 0.868 (inactive).
With `C=C(/C(=C/C[C@@H](OC(=O)c1ccncc1)c1ccc(CO)o1)c1cc(C(=O)OC)ccc1OC)C(C)C`, the composite z-score with Albumin (Bos taurus) was 0.83; in assay [2], 0.0311; in [3], -0.109; in assay [4], 0.588; in assay [5] it was 1.13; in [6] it was 0.812. Besides, the composite z-score with Sam68 (KHDRBS1) stood at 1.3; in [7], 0.737; in assay [8] it was 1.08. The composite Z-score in assay [1] is 0.459 (inactive).

Values taken from PubChem BioAssay.
